Assay results published in PubChem BioAssay.
Activity calls are given as the source filed them.

Tests used:
[1] = system: Plasmodium falciparum Sir2 (PF13_0152, Sir2A); test: Plasmodium falciparum Sir2A binding compounds – biochemical, small-molecule microarray, 635 nm fluorescence, primary screen (AID 1098); conditions: fluorescence 635 nm, higher = more signal;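 further: score merges spot fluorescence intensity with its signal-to-noise ratio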
[2] = probe aDKK1 binding to arrayed compounds – biochemical, biotinylated probe, 635/667 nm fluorescence, primary screen (AID 1099); conditions: small-molecule microarray, higher = more signal;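 further: score merges 667nm spot fluorescence with signal to noise across triplicate slides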
[3] = probe aCHRDL2 binding to arrayed compounds – biochemical, biotinylated probe, 635/667 nm fluorescence, primary screen (AID 1100); conditions: small-molecule microarray, higher = more signal
[4] = change in splice reporter luminescence, either direction, cell-based, HEK293, spliceosome inhibition project, primary screen (AID 1101); conditions: HEK293 splicing luciferase reporter, 24 h, higher = more signal, called active from +8 up or from −8 down;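 further: HEK293 cells carrying a splicing-competent luciferase reporter gene; test concentration not given here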
[5] = molecular target: Fibroblast growth factor 10 (Homo sapiens) (UniProt O15520); test: compounds binding fibroblast growth factor 10 – biochemical, small-molecule microarray, 635 nm fluorescence, primary screen (AID 1102); conditions: FGF10 binding, fluorescence 635 nm, higher = more signal
Chain of Fibroblast growth factor 10 (Homo sapiens) (O15520 whole entry, looked up): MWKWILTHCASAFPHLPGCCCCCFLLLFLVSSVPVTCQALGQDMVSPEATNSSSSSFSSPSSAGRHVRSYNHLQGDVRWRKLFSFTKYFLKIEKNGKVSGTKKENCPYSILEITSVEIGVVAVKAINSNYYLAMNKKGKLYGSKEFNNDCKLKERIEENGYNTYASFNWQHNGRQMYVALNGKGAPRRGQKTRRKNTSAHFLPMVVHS

[6] = system: glycogen synthase kinase-3 (GSK3A per assay name; protocol says GSK3B); test: compounds binding glycogen synthase kinase-3 – biochemical, small-molecule microarray, 635 nm fluorescence, GSK3A, primary screen (AID 1103); conditions: fluorescence 635 nm, higher = more signal; further: the record names both GSK3A and GSK3B
[7] = molecular target: Epidermal growth factor receptor (Homo sapiens) (UniProt P00533); test: compounds binding epidermal growth factor receptor – biochemical, small-molecule microarray, 635 nm fluorescence, primary screen (AID 1104); conditions: EGFR binding, higher = more signal;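 further: score merges 667 nm emission intensity with spot signal to noise over triplicate slides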
Chain of Epidermal growth factor receptor (Homo sapiens) (P00533 whole entry, looked up): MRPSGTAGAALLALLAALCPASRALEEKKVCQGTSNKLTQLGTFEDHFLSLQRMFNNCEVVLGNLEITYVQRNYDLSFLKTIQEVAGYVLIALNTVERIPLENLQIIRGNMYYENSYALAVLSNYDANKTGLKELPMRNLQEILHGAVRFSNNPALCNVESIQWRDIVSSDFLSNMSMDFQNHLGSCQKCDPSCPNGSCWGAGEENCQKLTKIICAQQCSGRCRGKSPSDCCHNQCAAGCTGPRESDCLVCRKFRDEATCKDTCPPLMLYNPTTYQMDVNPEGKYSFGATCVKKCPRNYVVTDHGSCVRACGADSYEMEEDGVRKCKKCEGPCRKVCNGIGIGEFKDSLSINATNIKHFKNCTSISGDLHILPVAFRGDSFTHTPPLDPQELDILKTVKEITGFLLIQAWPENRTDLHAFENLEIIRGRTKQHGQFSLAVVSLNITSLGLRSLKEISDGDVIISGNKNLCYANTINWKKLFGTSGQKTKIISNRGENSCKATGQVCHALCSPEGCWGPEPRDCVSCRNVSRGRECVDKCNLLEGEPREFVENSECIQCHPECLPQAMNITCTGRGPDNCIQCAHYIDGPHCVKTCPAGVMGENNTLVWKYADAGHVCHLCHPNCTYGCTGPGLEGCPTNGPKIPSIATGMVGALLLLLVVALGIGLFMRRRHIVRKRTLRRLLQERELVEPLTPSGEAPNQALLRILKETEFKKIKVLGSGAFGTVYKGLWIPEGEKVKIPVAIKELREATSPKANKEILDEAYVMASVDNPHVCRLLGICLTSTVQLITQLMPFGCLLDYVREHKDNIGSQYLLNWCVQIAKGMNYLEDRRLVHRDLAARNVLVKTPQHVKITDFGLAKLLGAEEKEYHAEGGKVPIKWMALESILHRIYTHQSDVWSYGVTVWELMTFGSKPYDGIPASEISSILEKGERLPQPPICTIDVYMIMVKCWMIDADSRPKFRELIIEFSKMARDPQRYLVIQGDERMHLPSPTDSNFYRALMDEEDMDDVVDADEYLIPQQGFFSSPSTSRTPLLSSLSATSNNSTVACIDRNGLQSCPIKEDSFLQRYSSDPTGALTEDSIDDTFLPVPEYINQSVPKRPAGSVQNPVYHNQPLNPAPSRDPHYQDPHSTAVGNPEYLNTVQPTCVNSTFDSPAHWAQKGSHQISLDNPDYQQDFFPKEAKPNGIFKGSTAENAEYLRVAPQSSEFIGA

[8] = molecular target: Follistatin-related protein 3 (Homo sapiens) (UniProt O95633); test: compounds binding follistatin-related protein 3 – biochemical, small-molecule microarray, 635 nm fluorescence, primary screen (AID 1105); conditions: FSTL3 binding, higher = more signal;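 further: score merges emission near 667 nm and signal to noise per printed spot across three slides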
Chain of Follistatin-related protein 3 (Homo sapiens) (O95633 whole entry, looked up): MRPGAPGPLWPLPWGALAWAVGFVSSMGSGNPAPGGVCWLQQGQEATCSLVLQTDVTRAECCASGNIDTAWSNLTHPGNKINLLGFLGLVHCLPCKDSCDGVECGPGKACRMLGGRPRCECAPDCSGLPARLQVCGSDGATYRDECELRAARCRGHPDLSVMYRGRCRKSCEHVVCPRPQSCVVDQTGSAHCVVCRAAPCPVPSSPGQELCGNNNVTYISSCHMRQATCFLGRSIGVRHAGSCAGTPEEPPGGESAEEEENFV

[9] = molecular target: Dickkopf-related protein 1 (Homo sapiens) (UniProt O94907); test: small molecules binding DKK1 protein – biochemical, small-molecule microarray, 635 nm fluorescence scan, primary screen (AID 1106); conditions: higher = more signal;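 further: score merges emission near 667 nm with signal to noise over three replicate slides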
Chain of Dickkopf-related protein 1 (Homo sapiens) (O94907 whole entry, looked up): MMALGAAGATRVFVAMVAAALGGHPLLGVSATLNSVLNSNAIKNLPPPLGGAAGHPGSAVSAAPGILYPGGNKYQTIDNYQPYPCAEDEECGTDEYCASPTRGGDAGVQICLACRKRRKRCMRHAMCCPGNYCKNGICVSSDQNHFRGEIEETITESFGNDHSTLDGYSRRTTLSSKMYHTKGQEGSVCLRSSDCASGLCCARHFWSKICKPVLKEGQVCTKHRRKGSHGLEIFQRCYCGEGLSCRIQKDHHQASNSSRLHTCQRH

[10] = system: Inhibin beta A chain (activin A); test: small molecules binding activin A – biochemical, small-molecule microarray, 635 nm fluorescence scan, primary screen (AID 1107); conditions: INHBA, higher = more signal;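 further: mouse activin A protein probed at 4.33 µg/mL on printed slides; score merges bound-protein fluorescence near 667 nm with spot signal-to-noise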
[11] = system: Human papillomavirus type 1a protein E7 (residues 44-93); test: small molecules binding HPV E7 44-93 – biochemical, small-molecule microarray, residues 44-93, 635 nm fluorescence, primary screen (AID 1108); conditions: fluorescence 635 nm, higher = more signal;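 further: E7 fragment applied at 1 µg/mL in TBST for 1 h at 4 C; score combines spot fluorescence with its signal to noise ratio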
[12] = hepatitis C replication reporter changes, two-sided – Huh7 cells, luciferase reporter, HCV replication inhibitor project, primary screen (AID 1109); conditions: Huh7 HCV replicon luciferase reporter, 48 h; higher = more signal;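 further: huh7 hepatoma cells harbouring a luciferase neomycin HCV replicon reporter; luciferase luminescence as measure of HCV replicon replication; test concentration not given here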
[13] = molecular target: Left-right determination factor 2 (Homo sapiens) (UniProt O00292); test: small molecules binding LEFTY2 protein – biochemical, small-molecule microarray, 635 nm fluorescence scan, primary screen (AID 1110); conditions: higher = more signal
Chain of Left-right determination factor 2 (Homo sapiens) (O00292 whole entry, looked up): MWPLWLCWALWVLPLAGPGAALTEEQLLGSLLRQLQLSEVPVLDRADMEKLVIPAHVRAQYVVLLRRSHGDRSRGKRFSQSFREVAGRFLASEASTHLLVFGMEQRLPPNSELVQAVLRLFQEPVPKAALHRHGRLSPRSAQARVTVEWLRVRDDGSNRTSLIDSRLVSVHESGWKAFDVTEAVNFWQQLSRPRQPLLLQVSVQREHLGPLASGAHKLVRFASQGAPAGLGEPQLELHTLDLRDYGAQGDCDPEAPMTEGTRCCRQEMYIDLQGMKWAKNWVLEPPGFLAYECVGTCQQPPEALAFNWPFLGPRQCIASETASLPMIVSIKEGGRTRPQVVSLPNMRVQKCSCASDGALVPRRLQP

[14] = molecular target: Calmodulin-1 (Homo sapiens) (UniProt P0DP23); test: small molecules binding calmodulin-1 with EGTA – biochemical, small-molecule microarray, Cy5-labelled CALM1, profiling panel (AID 1111); conditions: Cy5-CALM1 binding fluorescence, higher = more signal;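 further: labelled calmodulin applied in Tris saline Tween buffer holding calcium plus EGTA and DTT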
[15] = molecular target: Calmodulin-1 (Homo sapiens) (UniProt P0DP23); test: small molecules binding Ca-loaded calmodulin-1 – biochemical, small-molecule microarray, Cy5-labelled CALM1, plus calcium, artefact control for SMM control-protein annotation, profiling panel (AID 1112); conditions: Cy5-CALM1 binding fluorescence, higher = more signal;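 further: score merges spot fluorescence with signal to noise from triplicate slides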
[16] = probe aWnt5a binding to arrayed compounds – biochemical, biotinylated probe, 635/667 nm fluorescence, primary screen (AID 1113); conditions: small-molecule microarray, higher = more signal;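 further: score merges 667 nm fluorescence intensity with signal-to-noise per printed feature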
[17] = probe aShh binding to arrayed compounds – biochemical, biotinylated probe, 635/667 nm fluorescence, primary screen (AID 1114); conditions: small-molecule microarray, higher = more signal;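 further: probe is biotin-labelled aShh protein from a stem cell growth factor screen; measures binding of labelled protein to compounds printed on the slide; score merges feature fluorescence at 667 nm with signal-to-noise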
[18] = probe aNog binding to arrayed compounds – biochemical, biotinylated probe, 635/667 nm fluorescence, primary screen (AID 1115); conditions: small-molecule microarray, higher = more signal;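 further: probe is biotinylated aNog protein used at 0.15 µg/mL for 1 h at 4 C; z-score combines 667 nm fluorescence of each spot with its signal to noise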
[19] = molecular target: Torsin-1A-interacting protein 1 (Homo sapiens) (UniProt Q5JTV8); test: compound microarray binding of lysate hLAP1 – cell lysate, small-molecule microarray, COS7 lysate, 635/667 nm fluorescence, primary screen (AID 1116); conditions: 635 nm fluorescence, higher = more signal
Chain of Torsin-1A-interacting protein 1 (Homo sapiens) (Q5JTV8 whole entry, looked up): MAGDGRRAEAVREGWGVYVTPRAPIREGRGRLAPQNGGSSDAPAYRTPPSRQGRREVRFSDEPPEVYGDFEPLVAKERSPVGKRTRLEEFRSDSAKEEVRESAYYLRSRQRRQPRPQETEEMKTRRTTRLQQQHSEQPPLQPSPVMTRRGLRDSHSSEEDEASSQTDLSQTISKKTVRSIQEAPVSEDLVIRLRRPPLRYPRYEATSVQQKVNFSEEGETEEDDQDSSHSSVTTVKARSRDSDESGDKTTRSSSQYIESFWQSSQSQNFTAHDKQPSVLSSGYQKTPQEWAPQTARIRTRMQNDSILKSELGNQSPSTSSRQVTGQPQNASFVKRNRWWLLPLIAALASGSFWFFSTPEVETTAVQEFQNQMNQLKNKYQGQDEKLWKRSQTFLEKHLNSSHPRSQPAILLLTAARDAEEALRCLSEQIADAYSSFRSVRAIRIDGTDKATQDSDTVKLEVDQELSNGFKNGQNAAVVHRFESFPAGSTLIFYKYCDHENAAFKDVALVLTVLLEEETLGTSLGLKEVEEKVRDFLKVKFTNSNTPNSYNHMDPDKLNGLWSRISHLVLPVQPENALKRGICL

[20] = molecular target: Alpha-bungarotoxin (Bungarus multicinctus) (UniProt P60615); test: compounds binding labelled alpha-BTX control protein – biochemical, small-molecule microarray, Alexa647 label, 635/667 nm fluorescence, artefact control for SMM control protein annotation, profiling panel (AID 1117); conditions: alpha-BTX-A647 binding fluorescence, higher = more signal
Chain of Alpha-bungarotoxin (Bungarus multicinctus) (P60615 whole entry, looked up): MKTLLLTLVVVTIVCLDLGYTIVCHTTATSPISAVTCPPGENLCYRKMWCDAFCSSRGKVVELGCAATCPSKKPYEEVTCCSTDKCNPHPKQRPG

Row | Structure (SMILES) | composite z-score [1] | composite z-score [2] | composite z-score [3] | z-score [4] | composite z-score [5] | composite z-score [6] | composite z-score [7] | composite z-score [8] | composite z-score [9] | composite z-score [10] | composite z-score [11] | z-score [12] | composite z-score [13] | composite z-score [14] | composite z-score [15] | composite z-score [16] | composite z-score [17] | composite z-score [18] | composite z-score [19] | composite z-score [20]
1 | Cc1ccc(S(=O)(=O)N[C@H]2COC(=O)CC=C[C@H](C)[C@@H](NS(=O)(=O)c3ccc(C)cc3)COC(=O)CC=C[C@@H]2C)cc1 | -0.0784 | -0.217 | -0.588 | 0.647 (inactive) | 0.925 | 0.607 | 0.364 | 0.577 | 0.486 | -0.136 | 0.584 | -0.622 | 0.518 | -0.324 | -0.6 | -0.351 | -0.476 | -0.0381 | -0.129 | 0.149
2 | CCCNC(=O)OC[C@H]1O[C@H](CCON=C(C)CCN2CCCc3nc(C)c(C)cc32)C=C[C@@H]1Oc1ccc(OC)cc1 | 0.333 | 0.595 | -0.237 | 0.304 (inactive) | 0.653 | 0.73 | 0.509 | 0.605 | 0.687 | 0.491 | 0.652 | -2.36 | 0.425 | 0.65 | 0.241 | -0.119 | 0.0952 | 0.358 | 0.186 | 0.782
3 | CC(CCN1CCCCc2nc(C)c(C)cc21)=NOC[C@@H](O)COCc1ccco1 | 1.19 | -0.286 | -1.58 | 0.44 (inactive) | 1.26 | 1.34 | 1.74 | 1.52 | 2 | 1.79 | -1.68 | 0.0716 | 1.61 | -1.34 | -1.81 | -0.129 | 0.0121 | -0.911 | 0.43 | -0.527
4 | C[C@@H](c1ccccc1)N1C(=O)[C@H]2[C@H]3[C@H](O)[C@H](O)CC(=NOCc4ccccc4)[C@H]3CC[C@H]2C1=O | 0.8 | -0.197 | -0.442 | -0.0874 (inactive) | 0.601 | 0.535 | 0.45 | 0.44 | 0.312 | -0.27 | 1.43 | 0.547 | 0.491 | 0.209 | -0.298 | -0.0635 | -0.0626 | -0.425 | 0.826 | 0.571
5 | COc1ccc(O[C@H]2C=C[C@@H](c3ccccc3)O[C@@H]2CON=C2[C@H]3CCn4c(=O)n(-c5ccccc5)c(=O)n4[C@H]3[C@H](O)[C@@H]3O[C@H]23)cc1 | 0.393 | 0.214 | -0.224 | 1.09 (inactive) | 0.464 | 0.417 | 0.318 | 0.584 | 0.288 | 0.338 | 0.807 | -4.67 | 0.505 | 0.719 | -0.21 | -0.0192 | -0.0769 | -0.0855 | 0.24 | 0.974
6 | O=c1n(Cc2cc3c(cc2Cl)OCO3)c(=O)n2n1CC[C@@H]1C(=NOCc3ccccc3)[C@H]3O[C@H]3[C@@H](O)[C@@H]12 | 0.172 | 0.87 | -0.546 | -1 (inactive) | 0.531 | 0.432 | 0.452 | 0.587 | 0.669 | 0.111 | 0.439 | 0.51 | 0.582 | 0.0528 | -0.827 | -0.152 | -0.34 | -0.519 | 0.157 | -0.0536
7 | CCOC(=O)[C@H](CC(C)C)NC(=O)CCC1CC(OC(=O)NCc2cccc3ccccc23)CC2(CCCC(COC(=O)NCC3CCCCC3)O2)O1 (stereo not given in full) | 0.442 | -0.11 | -0.369 | -1.42 (inactive) | 0.924 | 0.941 | 0.344 | 0.855 | 0.6 | 0.0385 | 1.31 | -1.93 | 0.559 | 0.162 | -0.376 | -0.0792 | -0.2 | -0.256 | 0.158 | 0.742
8 | CC(CCN1CCCc2nc(C)c(C)cc21)=NOC(C)CN1CCCCc2nc(C)c(C)cc21 (stereo not given) | 1.16 | 0.0616 | -0.271 | 0.322 (inactive) | 1.14 | 1.28 | 1.2 | 1.42 | 1.18 | 1.43 | 1.35 | -1.66 | 0.984 | 0.341 | -0.568 | 0.159 | 0.689 | 0.57 | 0.436 | 0.714
9 | CCOC(=O)[C@H](Cc1ccccc1)NC(=O)CCC1CC(OC(=O)NCCc2ccc(F)cc2)CC2(CCCC(COC(=O)NCc3ccccc3)O2)O1 (stereo not given in full) | 0.857 | -0.208 | -0.614 | 0.207 (inactive) | 1.16 | 0.572 | 0.33 | 0.76 | 0.529 | 0.0158 | 1.29 | -0.929 | 0.829 | 0.774 | -0.129 | -0.157 | 1.15 | -0.118 | 0.601 | 0.154
10 | CC(=O)OC[C@H]1O[C@H](CC=NO[C@H](C)c2cn([C@H](CO)Cc3ccccc3)nn2)C=C[C@@H]1OC(C)=O | 0.95 | -0.154 | -0.357 | 0.67 (inactive) | 0.945 | 0.926 | 0.569 | 0.995 | 1.43 | -0.143 | 1.16 | -0.355 | 0.852 | 0.081 | -0.367 | -0.0231 | -0.0553 | 0.223 | 0.213 | 1.27
11 | O=C1[C@H]2[C@H]3[C@H](O)[C@H](O)CC(=NOCc4ccccc4)[C@@H]3CC[C@H]2C(=O)N1C[C@@H]1CCCO1 | 0.0048 | -0.168 | -0.21 | 0.274 (inactive) | 0.179 | -0.451 | -0.0735 | -0.304 | -0.028 | 0.164 | -0.236 | 0.189 | 0.316 | 0.583 | -0.0696 | -0.117 | -0.0553 | -0.158 | -0.126 | 0.879
12 | C[C@@H]1CC[C@H]2C(=O)O[C@@H](COc3ccc(C(C)(C)C)cc3)CN2[C@@H]1c1ccc(Br)cc1 | -0.0295 | -0.339 | -0.0805 | -0.36 (inactive) | -0.828 | -0.796 | -0.291 | -0.964 | -0.924 | 0.011 | -0.631 | -0.0485 | -0.403 | -0.121 | 0.578 | -0.179 | -0.289 | 0.105 | -0.319 | 0
